Sampled rows, rich in hits. Any-hit rate of the full collection: about 3.7%.
D3 ag: activates the human D3 dopamine receptor; D3R DiscoveRx beta-arrestin cells, luminescence, 90 min; max activation, %; 0.58% of 410,000 active; in the data active means max activation above about 30%
Target sequence (P35462 whole entry, looked up): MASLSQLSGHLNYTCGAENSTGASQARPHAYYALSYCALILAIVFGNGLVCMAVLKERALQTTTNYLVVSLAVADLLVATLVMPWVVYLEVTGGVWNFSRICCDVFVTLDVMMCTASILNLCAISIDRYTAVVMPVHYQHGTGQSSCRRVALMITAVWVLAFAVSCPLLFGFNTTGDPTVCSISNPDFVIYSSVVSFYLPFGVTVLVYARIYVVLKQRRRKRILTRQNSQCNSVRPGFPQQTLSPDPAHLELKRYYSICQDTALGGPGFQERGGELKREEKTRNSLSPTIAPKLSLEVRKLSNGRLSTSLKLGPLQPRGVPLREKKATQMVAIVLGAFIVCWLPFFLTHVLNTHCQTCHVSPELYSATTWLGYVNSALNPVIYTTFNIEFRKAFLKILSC
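Agonist-mode cell screen: cells plated at 1500/well and incubated overnight at 37 °C, then exposed to library compounds for 90 min at 37 °C. Detection reagent was added for 30–60 min at room temperature, and luminescence was read.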
PTHR1 agonist: PTHR1 (human) receptor agonism; Q03431; HEK293 GP2 PTHR1 cells, GloSensor cAMP luminescence, 1 h; Potency, µM (series often up to 115 µM), usual class: activators; 0.075% of 410,000 active; further: nearly all actives have a fitted effect of over 55% in size
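HEK-293-derived GP2 cells expressing PTHR1 and a GloSensor cAMP reporter, 3,000/well, plated overnight, given luciferin plus IBMX (each 0.5 mM as added) for 1 h at 37 °C, then compound for 1 h at 37 °C. Luminescence was read after 15 min at room temperature.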
DRD3 antagonist: blocks the human D3 dopamine receptor. D3R cells, DiscoveRx beta-arrestin luminescence, antagonist mode; hits give low values. P35462. 2.5% of 360,000 active. max response, negative = inhibition, %; in the data active means max response below about -50%; inconclusive means no clear call, values can overlap the other calls
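Cells expressing the human receptor were seeded at 1500 cells/well, incubated overnight at 37 degrees C in 5% CO2, then exposed to library compounds with dopamine controls for 90 minutes at 37 degrees C before luminescent detection.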
RGS4 inhibitor: blocks human RGS4-accelerated GTP hydrolysis; P49798; Transcreener GDP fluorescence polarization, RGS4-accelerated GTP hydrolysis; Potency, µM (doses to about 114 µM), actives largely listed as inhibitors; 0.039% of 390,000 active; further: nearly all actives have a fitted effect of over 75% in size
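MLSMR compounds (23 nl, pin-transferred) preincubated 10 min at room temperature with a 500nM (2x) first reagent, then RGS4 at 900nM (2x) plus Transcreener GDP mix added; fluorescence polarization (620/688 nm) read before and after 90 min at 30 °C.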
BRCA1 expr up: BRCA1 expression activation | MCF7-BRCA1-FFLuc reporter, luminescence, 48 h; response scale: scaled: vehicle 0%, 10 µM genistein 100% | Potency, µM (titrated, usually from 46.1 µM), usual class: activators | 1.1% of 380,000 active; further: nearly all actives have a fitted effect of over 80% in size
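Using MCF7 cells harboring a BRCA1 firefly luciferase reporter, plated 2 h before compound pinning, the screen measured luminescence after 48 h incubation. Responses were normalized to DMSO and 10 microM genistein, then fitted for concentration-effect.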
B2AR arrestin: beta2AR (human) beta-arrestin recruitment activity. 0.02% of 330,000 active. beta-arrestin recruitment to beta2AR, cell-based reporter. P07550. AID 492947. Potency, µM (series often up to 46.1 µM), hits mostly activators; further: nearly all actives have a fitted effect of over 65% in size
Hits are given with their value; [ ] = remark or other dose. Unless noted, the call rests on the fitted dose curve; in most records, active means well fitted curve in the direction sought with a large enough effect; inconclusive means small, poorly fitted or top-dose-only effect, or another doubt; inactive means no such curve, though single readings can be large; an effect the other way counts as inactive or inconclusive.

CCc1nn(CC(=O)NCCCOC)c(=O)c2cc3ccccc3n12 was read as D3 ag inactive, PTHR1 agonist inactive and RGS4 inhibitor inactive.
`O=C(c1cccs1)N1CCC(c2ccccc2)C1` (stereo unspecified) gave D3 ag inactive, PTHR1 agonist inactive, DRD3 antagonist -59.5, RGS4 inhibitor inactive, BRCA1 expr up 3.55µM and B2AR arrestin inactive.
`CCOc1ccc(CNC(=O)C2CCN(C(=O)N3CC(CC)Oc4ccc(C)cc43)CC2)cc1OC` (stereo unspecified) gave D3 ag inactive, PTHR1 agonist inactive and RGS4 inhibitor inactive.
`Cc1ccc(NC(=O)c2ccc3c(c2)NC(=O)CS3)nc1` gave D3 ag inactive, PTHR1 agonist inactive, DRD3 antagonist inactive, RGS4 inhibitor inactive, BRCA1 expr up 7.94µM and B2AR arrestin inactive.
Screening O=C(NC(=S)NCc1nc2ccccc2[nH]1)c1ccc(F)cc1 returned D3 ag inactive, PTHR1 agonist inactive, DRD3 antagonist inactive, RGS4 inhibitor inactive, BRCA1 expr up inactive and B2AR arrestin inactive.
Screening CCNc1nc(Cl)nc(NC2CCCCC2)n1 returned D3 ag inactive, PTHR1 agonist inactive, DRD3 antagonist inactive, RGS4 inhibitor inactive, BRCA1 expr up inactive and B2AR arrestin inactive.
For COc1ccc2oc(C(=O)NC(C)(C)C)c(C)c2c1 the results were D3 ag inactive, PTHR1 agonist inactive, DRD3 antagonist inactive, RGS4 inhibitor inactive, BRCA1 expr up 7.08µM and B2AR arrestin inactive.
`CCc1c(C)c(C#N)c2nc3ccccc3n2c1Nc1cccc(C(F)(F)F)c1` gave D3 ag inactive, PTHR1 agonist inactive and RGS4 inhibitor inactive.
For CCOc1ccc(C(C(=O)NC2CCCC2)N(C(=O)CNC(=O)c2ccco2)c2cccnc2)cc1 (stereo unspecified) the results were D3 ag inactive, PTHR1 agonist inactive, DRD3 antagonist inactive, RGS4 inhibitor inactive, BRCA1 expr up inactive and B2AR arrestin inactive.
`COc1ccc2ccc3c(c2c1)N=C[C@]1(O3)N(C)c2ccccc2C1(C)C` gave D3 ag inactive, PTHR1 agonist inactive, DRD3 antagonist -70.3, RGS4 inhibitor inactive[11.4 µM], BRCA1 expr up inactive and B2AR arrestin inactive.
`C/C(NC(=O)c1ccccc1F)=C1\C(=O)C[C@@H]2[C@H]1C2(C)C` gave D3 ag inactive, PTHR1 agonist inactive, DRD3 antagonist inactive, RGS4 inhibitor inactive, BRCA1 expr up 11.2µM and B2AR arrestin inactive.
Screening CCC(CC)C(=O)N(C)c1c(C)nc2c(OCC=C(C)C)cccn12 returned D3 ag inactive, PTHR1 agonist inactive, DRD3 antagonist inactive and BRCA1 expr up inactive.
`Clc1ccc(C=NN2CCCCCC2)cc1Cl` gave D3 ag inactive, PTHR1 agonist inactive, DRD3 antagonist inactive, RGS4 inhibitor inactive and BRCA1 expr up 8.9µM.
Screening CC(C)C[C@@H](CNCC(=O)[C@H](CC(C)C)NC(=O)c1[nH]cnc1C(=O)N[C@@H](C)CN)NC(=O)c1nc[nH]c1C(=O)N[C@@H](Cc1ccccc1)C(=O)O returned D3 ag inactive, PTHR1 agonist inactive, DRD3 antagonist inactive, RGS4 inhibitor inactive and BRCA1 expr up inactive.
For Nc1ncnc(Sc2ccccc2)c1[N+](=O)[O-] the results were D3 ag inactive, PTHR1 agonist inactive, DRD3 antagonist inactive, RGS4 inhibitor inactive, BRCA1 expr up inactive and B2AR arrestin inactive.
For O=C(NC(=S)NCc1nc2ccccc2[nH]1)c1ccccc1F the results were D3 ag inactive, PTHR1 agonist inactive, DRD3 antagonist -63, RGS4 inhibitor inactive, BRCA1 expr up inconclusive and B2AR arrestin inactive.
For CCCN1CNc2c(c(=O)[nH]c(=S)n2CCc2ccc(C)cc2)C1 the results were RGS4 inhibitor inactive and BRCA1 expr up inactive.
`CCCCCC(=O)Nc1cccc(S(=O)(=O)NC2=NCCC2)c1` gave D3 ag inactive, PTHR1 agonist inactive, DRD3 antagonist inactive, RGS4 inhibitor inactive, BRCA1 expr up inactive and B2AR arrestin inactive.

Screening results from PubChem BioAssay.
